Here are results for 49 compounds from PubChem BioAssay AID485290 (National Center for Advancing Translational Sciences (NCATS), 2010).

“And” between values parts separate entries of the source, which are not always exact repeats. Equal entries are not always repeated. Screen size: about 350,000 compounds; about 990 (0.28%) were called active. Not shown: some 2% with an inconclusive outcome. This is one part of a sample in which actives are shown more often than they occur. Calls follow the shape of the dose curve; as a rule, active = well fitted inhibition curve with a large enough effect; inconclusive = small, poorly fitted or top-dose-only effect; inactive = no such curve, though single readings can be large or run the other way. Some compounds were tested as several samples or in several runs, with calls that do not always agree.
% is scaled to controls: 0 for no effect and ±100 for the full control effect; potency is read from the fitted curve at half-maximal effect.

The target in this assay is Tyrosyl-DNA phosphodiesterase 1 (Homo sapiens) (UniProt Q9NUW8). Briefly: qHTS Assay for Inhibitors of Tyrosyl-DNA Phosphodiesterase (TDP1). Also: nearly all actives have a fitted effect of over 40% in size. Particulars: recombinant TDP1, AlphaScreen DNA substrate cleavage; series mostly up to 130 µM; activity change, negative = inhibition: at the top concentration. An excerpt: NIH Molecular Libraries Probe Production Network [MLPCN]
Sequence of Tyrosyl-DNA phosphodiesterase 1 (Homo sapiens) (Q9NUW8 whole entry, looked up): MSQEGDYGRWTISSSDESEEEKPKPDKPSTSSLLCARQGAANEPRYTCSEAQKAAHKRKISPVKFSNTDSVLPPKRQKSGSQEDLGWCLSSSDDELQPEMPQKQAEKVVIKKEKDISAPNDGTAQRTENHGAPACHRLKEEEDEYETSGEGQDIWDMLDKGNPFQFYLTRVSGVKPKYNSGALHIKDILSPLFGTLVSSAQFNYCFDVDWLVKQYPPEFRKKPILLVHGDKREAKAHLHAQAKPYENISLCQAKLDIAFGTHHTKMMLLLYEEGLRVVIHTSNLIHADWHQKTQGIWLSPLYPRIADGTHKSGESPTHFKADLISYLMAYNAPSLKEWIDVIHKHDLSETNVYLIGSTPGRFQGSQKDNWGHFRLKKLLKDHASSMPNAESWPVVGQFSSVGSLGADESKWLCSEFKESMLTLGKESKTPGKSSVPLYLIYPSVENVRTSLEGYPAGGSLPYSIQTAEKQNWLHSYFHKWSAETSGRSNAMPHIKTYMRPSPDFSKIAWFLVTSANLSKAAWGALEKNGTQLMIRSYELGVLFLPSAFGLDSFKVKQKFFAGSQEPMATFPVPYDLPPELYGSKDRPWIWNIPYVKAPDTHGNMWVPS
NIH Chemical Genomics Center [NCGC]
Assay Provider: Yves Pommier and Christophe Marchand, National Cancer Institute
Assay Title: qHTS Assay for Inhibitors of Tyrosyl-DNA Phosphodiesterase (TDP1); also: nearly all actives have a fitted effect of over 40% in size
Human tyrosyl-DNA phosphodiesterase I (Tdp1) is a rational anticancer target because this enzyme is involved in the repair of DNA lesions created by the trapping of human DNA topoisomerase I (Top1) following treatment by anticancer agents such as camptothecins. Recombinant Tdp1 was expressed and purified from E. coli in the laboratory (Anthony et al, Nucleic Acids Research, 2007, Vol. 35, 4474-4484). A Tdp1 DNA substrate bearing a 5' biotin and a 3' phospho-tyrosine was obtained by custom synthesis. This oligonucleotidic DNA substrate was subsequently coupled to a fluorescein isothiocyanate (FITC) group via the free amino group present on the phospho-tyrosine. Tdp1 was screened against the NCGC small molecule library using the AlphaScreen (AS) detection method in which a streptavidin donor AS bead is bound at the 5' end and an anti-FITC AS acceptor bead is bound at the 3' end of the DNA oligonucleotidic substrate. In the presence of Tdp1, the enzyme cleaves the tyrosine-FITC group, leaving a 3' end phosphate on the DNA substrate. This cleavage reaction results in a loss of signal in AS.
[1] 3 ul of buffer is dispensed in columns 3 & 4 as negative control (no enzyme and maximum signal),
[2] 3 ul of enzyme (1 nM final) is dispensed in columns 1,2, 5-48,
[3] 1 ul of substrate (15 nM final) is dispensed throughout the plate,
[4] 1 ul of AS donor/acceptor bead mix (10 ug/ml final) is dispensed throughout the plate
3 ul of Tdp1 enzyme is dispensed to 1536-well Kalypsys black solid bottom plates. Compounds and controls (23 nl) are transferred via Kalypsys Pin Tool. The plates are incubated for 15 min at room temperature, and then 1 ul of substrate is added to start the reaction. After 5 min incubation at room temperature, 1 ul of AS donor/acceptor bead mix is added and the plates are further incubated for 10 min at room temperature. The detection is then performed on a PerkinElmer Envision reader.
(qHTS replaces the single test concentration by a dilution series.)
For `O=C(CSc1nc2ccc(Nc3nc(N4CCOCC4)nc(N4CCOCC4)n3)cc2s1)NCc1ccco1`, the “activity change, negative = inhibition” value was 7.41% (inactive).

`CC1CCCN(C(=O)c2cc(-c3ccco3)nc3ccccc23)C1` (centres undefined): the “activity change, negative = inhibition” value was -2.87% [at 56.1 µM] (inactive).

On to `Cc1cc(C)c2oc(-c3cccc(NC(=O)c4cccc(F)c4)c3C)nc2c1`, for which the “activity change, negative = inhibition” value is 5.81% (inactive).

Turning to `Oc1c(C(c2ccc(F)cc2)N2CCN(Cc3ccccc3)CC2)sc2nc(-c3ccco3)nn12` (centres undefined), the “activity change, negative = inhibition” value is 2.6% (inactive).

For the compound `CCOC(=O)c1sc2nc(CSc3ccccc3)[nH]c(=O)c2c1C`, the “activity change, negative = inhibition” value is 3.49% (inactive).

Take `Cc1ccc2ccc3c(c2n1)NS(=O)(=O)c1ccccc1-3`: the “activity change, negative = inhibition” value is 3.91% (inactive).

As for `CN1C(=O)/C(=C/c2ccco2)SC1=Nc1cccc(C(=O)O)c1`, the Potency was 25.1 µM (active).

On to `COc1cccc(C(=O)NC2CCN(C#N)CC2)c1`, for which the “activity change, negative = inhibition” value is 1.27% (inactive).

Regarding `Cc1ccc(Nc2nc(N3CCOCC3)nc(N3CCOCC3)n2)cc1Cl`, the Potency was 22.4 µM (active).

`Nc1ccc2c3c(cccc13)C(=O)NC2=O`: the Potency result is “inactive and 50.1 µM (active)”.

Turning to `COc1ccc(NC(=O)CSc2nc3ccccc3[nH]2)cc1`, the “activity change, negative = inhibition” value was 1.95% (inactive).

Consider `Cc1ccc(CCNC(=O)c2ccc(CS(=O)(=O)Cc3cccc(C)c3)o2)cc1`, for which the “activity change, negative = inhibition” value is 5.2% (inactive).

With `O=C1CCc2cc(S(=O)(=O)Nc3cccc(Oc4ccccc4)c3)ccc2N1`, the “activity change, negative = inhibition” value is 2.51% (inactive).

Take `C=CCCN(Cc1ccccc1)S(=O)(=O)c1ccccc1Br`: the Potency is 39.8 µM (active).

Regarding `COc1ccc(C2Nc3ccccc3C(=O)N2Cc2ccco2)cc1COc1cccc(NC(C)=O)c1` (centres undefined), the “activity change, negative = inhibition” value was -0.885% (inactive).

With `COc1ccc(C2Nc3ccc(NC(=O)COC(C)=O)cc3C(=O)N2Cc2ccccc2)cc1COc1ccc(NC(C)=O)cc1` (centres undefined), the “activity change, negative = inhibition” value is -3.82% (inactive).

As to `COc1cccc(OC2=NS(=O)(=O)c3ccccc32)c1`, the “activity change, negative = inhibition” value is 2.37% (inactive).

With `CCC(=O)Nc1cccc(-c2nc3cc(C)ccc3o2)c1`, the “activity change, negative = inhibition” value is 5.69% (inactive).

As for `Cn1c(COc2ccccc2C(C)(C)C)nc2ccccc21`, the “activity change, negative = inhibition” value is 0% (inactive).

On to `Cc1ccc(C2C=C(c3ccc(Cl)cc3)Nc3nc(NC(=O)CCC(=O)O)nn32)cc1` (centres undefined), for which the “activity change, negative = inhibition” value is 6.98% (inactive).

For `C=CCNC(=O)c1ccc2nc(-c3ccco3)c(-c3ccco3)nc2c1`, the “activity change, negative = inhibition” value was -9.19% (inactive).

As for `N#Cc1nc(Nc2cc(F)cc(Cl)c2)nc(NC2CCCC2)n1`, the “activity change, negative = inhibition” value is -1.72% (inactive).

For `O=C(CCCCCNC(=O)c1ccccc1)N/N=C/c1ccccc1`, the “activity change, negative = inhibition” value was 0% (inactive).

Take `CCOC(=O)c1ccc(NC(=O)c2c(NCc3cccs3)sc3c2CCCC3)cc1`: the “activity change, negative = inhibition” value was 9.48% (inactive).

On to `O=c1nc(N/N=C/c2ccco2)cn[nH]1`, for which the Potency was 31.6 µM (active).

Turning to `C=CCCN(C(Cc1ccccc1)C(=O)OC)S(=O)(=O)c1cc(Br)ccc1Br` (centres undefined), the “activity change, negative = inhibition” value was -9.71% (inactive).

Turning to `COc1ccc(-c2cn3nc(N4CCCC(C(=O)NCCCOC(C)C)C4)sc3n2)cc1` (centres undefined), the “activity change, negative = inhibition” value is 6.21% (inactive).

On to `OCCNc1ncnc2oc(-c3ccco3)c(-c3ccco3)c12`, for which the “activity change, negative = inhibition” value is 0.0157% (inactive).

As for `O=C(CNC(=O)c1ccccc1)OC(C(=O)Nc1cc([N+](=O)[O-])ccc1F)c1ccccc1` (centres undefined), the “activity change, negative = inhibition” value is -0.0203% (inactive).

On to `Cc1ccc(-c2nnc3ccc(SCC(N)=O)nn23)cc1`, for which the “activity change, negative = inhibition” value is 3.35% (inactive).

On to `CCSc1nnc(NC(=O)c2cc(=O)c3cc(C)c(C)cc3o2)s1`, for which the “activity change, negative = inhibition” value is 3.68% (inactive).

For `CN1C(=O)/C(=C\c2ccc(-c3ccccc3)o2)SC1=S`, the “activity change, negative = inhibition” value was 8.48% (inactive).

For `Cc1ccccc1NC(=O)CSc1nc2ccc(Nc3nc(N4CCOCC4)nc(N4CCOCC4)n3)cc2s1`, the “activity change, negative = inhibition” value is 2.22% (inactive).

In the case of `O=C(COC(=O)c1cccs1)NCc1cccs1`, the “activity change, negative = inhibition” value is -0.673% (inactive).

Regarding `CCN1CCN(C(c2ccc(C)cc2)c2c(O)cc(C)n(Cc3ccco3)c2=O)CC1` (centres undefined), the “activity change, negative = inhibition” value was 5.41% (inactive).

With `O=C(CCc1ccccc1)NCCc1cccs1`, the “activity change, negative = inhibition” value was 6.33% (inactive).

As to `CCOC(=O)c1ccc(NC(=O)CC2C(=O)N(c3ccccc3)C(=O)N2Cc2cccs2)cc1` (centres undefined), the “activity change, negative = inhibition” value was 8.97% (inactive).

`Oc1ccc(Br)cc1C1C=C(c2ccc3c(c2)OCO3)NC(c2ccc(Cl)cc2)N1` (centres undefined): the “activity change, negative = inhibition” value is 2.78% (inactive).

As for `CC1CC(C)CN(c2oc(-c3ccc(OCc4ccc(Cl)cc4)cc3)nc2C#N)C1` (centres undefined), the “activity change, negative = inhibition” value is 5.48% (inactive).

`O=[N+]([O-])c1ccc(S(=O)(=O)N2CCN(c3nc(-c4ccccc4)nc4ccccc34)CC2)cc1`: the “activity change, negative = inhibition” value was 2.79% (inactive).

On to `N#Cc1c(N2CCCCC2)nc(N)c2c(N)nc(SCC(=O)O)cc12`, for which the Potency is 50.1 µM (active).

Consider `Cc1cc(NC(=O)CSc2nc(=O)cc(N)n2-c2ccc(F)cc2)no1`, for which the Potency is 100 µM (active).

As to `Cc1ccc(C(=O)COC(=O)C(Cc2c[nH]c3ccccc23)NC(=O)c2ccc(Br)cc2)cc1` (centres undefined), the “activity change, negative = inhibition” value is 0.948% (inactive).

In the case of `C=Cc1ccc(C(=O)N2CCCC(CCC(=O)N3CCN(c4ccccn4)CC3)C2)cc1` (centres undefined), the Potency is 1.26 µM (active).

For the compound `N#Cc1nc(Nc2cccc(Cl)c2)nc(NC2CCCC2)n1`, the “activity change, negative = inhibition” value is -2.17% (inactive).

On to `COC(=O)c1ccc(NC(=O)c2cnn(-c3ccc(Cl)cc3)c2C2CCN(C(=O)OC(C)(C)C)CC2)cc1`, for which the “activity change, negative = inhibition” value is -1.06% (inactive).

On to `CCCC(=O)N1CCN(c2nc3c(OC)ccc(C)c3s2)CC1`, for which the “activity change, negative = inhibition” value was 0% (inactive).

On to `CCOC(=O)C1=NO[C@@]2(C=C(Br)C(=O)[C@H]3O[C@H]32)C1`, for which the Potency was 8.91 µM (active).

Turning to `O=C(COC(=O)CCC(=O)c1cccs1)NCc1ccco1`, the Potency is 22.4 µM (active).
